Source: PubChem (National Center for Advancing Translational Sciences (NCATS))
Shown is part of a subset that was picked to be rich in hits.
Pf Dd2 growth = Plasmodium falciparum Dd2 growth inhibition; 120,000 compounds, 4.3% hits; AID 1347417; Potency, µM (doses to about 28.9 µM), for the others: at the highest dose activity, negative = inhibition, most hits filed as inhibitors; P. falciparum Dd2 growth, SYBR Green, 72 h; active = well fitted inhibition curve with a large enough effect;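 also: plate controls were DMSO vehicle for no effect and reference drug for full effect; nearly all actives have a fitted effect of over 65% in size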
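Infected erythrocytes (Dd2, 0.3% parasitemia, 2.5% hematocrit final) are added to compound in RPMI-1640/Albumax II medium, grown 72 h at 37C in low oxygen, then lysed with saponin/Triton-X containing SYBR Green and read by fluorescence.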
An asterisk follows results filed as active; i = inactive; [ ] = another dose, or the depositor's remark. Potency is read from the fitted curve at half-maximal effect.

SMILES	Pf Dd2 growth
CCCS(=O)(=O)c1nc(S(=O)(=O)c2ccc(C)cc2)c(N(CC)CC)s1	i
Cn1ccc2c(C(=O)NCCc3cnc[nH]3)nc(-c3ccccc3)cc21	-28%[44.1 µM]
O=C(Nc1ccc(C2(C(=O)NCc3ccc4c(c3)OCO4)CCCCC2)cc1)C1CC1	13µM*
COc1ccc(C(=O)N2CCC(Oc3ccccc3)C2)cc1 (stereo unspecified)	-14%
Cc1ccc(Cn2c(CN3CCC(C(=O)NCC(C)c4ccccc4)CC3)cc3ccccc32)cc1 (stereo unspecified)	i
CCN(CC)S(=O)(=O)NC1CCCN(CCCc2ccccc2)C1 (stereo unspecified)	-2%
COc1ccc(C2(C(=O)N3C[C@@H](CO)[C@H](c4nc(C)no4)C3)CC2)cc1	27%
O=C(NCc1ccccc1)C1(CCO)CC12CCOCC2 (stereo unspecified)	0%
CS(=O)(=O)N1CCC(OC2CCN(C(=O)Nc3ccccc3C(F)(F)F)CC2)CC1	-14%
CCN(CC)C(=O)CN(C)Cc1ccc(=O)n(CC)c1	18%
CC(=O)N1CCC2(CC1)C(=NC1CCCC1)NC(=O)N2c1cc(F)cc(F)c1	-9%
O=C(c1ccc(Cl)cc1)c1cn(Cc2ccccc2)c2cc3c(cc2c1=O)OCCO3	11µM*
CCNC(=O)NCC12CCCC=C1NC(=O)CC2 (stereo unspecified)	2%
Cc1cc(C)c(NC(=O)CSc2nncn3c2cc2oc(C)cc23)c(C)c1	221%[5.79 µM]
O=C(Nc1ccccc1Cl)N1CCC2(CC1)Oc1ccccc1C(=O)N2Cc1ccc(F)cc1	14µM*
CCOc1ccccc1CNC(=O)c1cn(-c2ccc(OC)cc2)c(=O)c2ccccc12	8.9µM*
Cc1ccc2nc(Cl)c3cc(C(=O)N4CCCCC4C)sc3c2c1 (stereo unspecified)	-17%
COc1cc(C)ccc1OCC(=O)c1ccc2c(c1)N(CC(=O)NCc1ccco1)C(=O)CO2	i
c1ccc(Cn2cc(CN3CCCOCC3)c(-c3cc4ccccc4o3)n2)cc1	11µM*
COCCN1CCN(C[C@@H]2C=C(C)[C@H](Cc3nnc(-c4ccc(N(C)C)cc4)o3)C[C@H]2C(C)C)CC1	4µM*
Cn1ncc(N2CCC(NC(=O)Cc3ccc(F)cc3)CC2)cc1=O	-11%
Cc1cccc(-c2noc([C@@H]3Cc4nc[nH]c4CN3Cc3ccc(C(=O)O)cc3)n2)c1	i
CCc1c(C)sc2c1CCN(Cc1ccccc1)C2c1ccccc1 (stereo unspecified)	4.5µM*
O=C(c1ccncc1)N1CCC2(CC1)NCCc1c2[nH]c2ccccc12	i
Cc1ccc(C(=O)Nc2cccc(O)c2)cc1S(=O)(=O)N1CCCCCC1	-24%
SMILES	Pf Dd2 growth
O=C(c1cccc(F)c1)N1CCC2(CC1)NC(=O)N(Cc1ccc(F)cc1)C2=O	i
O=C1CO[C@H]2CN(Cc3c[nH]c4ccccc34)C[C@H]2N1	-21%[44.1 µM]
Cc1ccc(Cn2c(C(=O)O)c(CNC3CCCC3)c3ccc(C)cc32)cc1	i
Cc1ccc(OCCSc2nc(-c3ccccc3C)nc3cc(=O)[nH]n23)cc1Cl	4%
Cc1ccccc1C(=O)N1CCc2nc(C(C)C)nc(-c3ccc(O)cc3)c2C1	-1%
CCOc1ccc(S(=O)(=O)c2cn(Cc3ccccc3C)c3ccc(OC)cc3c2=O)cc1	4.5µM*
O=C1Nc2ccccc2OCC12CCN(Cc1cccnc1)CC2	i
CC(C)c1nc2c(c(-c3ccc(O)cc3)n1)CN(Cc1cccc(C(F)(F)F)c1)CC2	2.5µM*
COc1cccc(C(=O)N2CCC3(CC2)CC(=O)N(c2ccccc2)c2ccccc2O3)c1	0%
O=C(NCC(F)(F)F)c1cc(C2CC2)nc2c1c(C1CCCN1)nn2-c1ccccc1 (stereo unspecified)	8.9µM*
Cc1nc2c(c(-c3ccc(Cl)cc3)n1)CCN(C(=O)N(C)C)CC2	-11%
COc1ccc(Nc2cnc3ccc(-c4ccc(OC)c(OC)c4)nn23)cc1OC	i
COCCn1c(=O)c2c(n1Cc1ccccc1)CN(C(=O)c1nc3ccccc3[nH]1)CC2	-7%[44.1 µM]
O=C(c1ccc2ccccc2n1)N1CCCC(Cc2noc(C3CC3)n2)C1 (stereo unspecified)	28%
COC[C@H]1CCCN1C(=O)CC[C@H]1CNC(=O)[C@@H]2[C@@H](CCN2Cc2ccc(OC)cc2)N1C	3%
COc1ccc(C)cc1NC(=O)N(Cc1ccc2c(c1)OCO2)C1CCN(Cc2ccccc2)CC1	8.9µM*
Cc1cc(C)c(-c2n[nH]c3c2C(c2ccccc2F)N(Cc2ccco2)C3=O)c(O)c1 (stereo unspecified)	4µM*
Cc1ccc(Nc2nnc(-c3ccc(C)c(S(=O)(=O)N4CCN(C)CC4)c3)c3ccccc23)cc1	7.9µM*
CC(C)n1c(CNC(=O)C2CC(=O)N(c3n[nH]c4ccccc34)C2)nc2ccccc21 (stereo unspecified)	i
O=C1CCN(C(=O)C2CCCCC2)CCCC(C(=O)NCc2ccccc2)CCN1 (stereo unspecified)	-21%
Cc1ccc(-n2c(C)cc(/C=C(\C#N)C(=O)Nc3ccc(C)c(C)c3)c2C)cc1	2%
CC(C)(C)OC(=O)N1CCC(c2c(C(=O)N3CCOCC3)cnn2-c2cccc(F)c2)CC1	12%
O=C1c2cnc(-c3ccoc3)nc2OCCN1Cc1ccc(F)cc1F	i
CCc1nc(C)c(C(=O)N2CC[C@@](O)(COC)C(C)(C)C2)s1	-7%
COc1ccc(-c2noc(-c3nc(-c4ccccc4F)no3)n2)cc1OC	22%
SMILES	Pf Dd2 growth
CCC(=O)N(C1CCOCC1)C1CCN(S(=O)(=O)c2ccc(C)c(C)c2)CC1	i
Cc1[nH]cnc1CN1CCC(c2nnc(CN3CCCCC3)n2C)CC1	4%
Cc1nn(-c2ccc(C(C)(C)C)cc2)c(C)c1[C@@H]1C=C[C@@H](NC(=O)COCC(=O)O)C1	2%[44.1 µM]
COc1cccc(Cn2nnc(C(=O)Nc3cc(C)ccc3C)c2N)c1	-32%
COc1cc(C)ccc1OCCSc1nc(-c2cccc(C)c2)nc2cc(=O)[nH]n12	-1%
CCC(=O)C1=C(c2ccc(F)cc2)N(C(=O)CC)n2cnnc2S1	4.5µM*
Cc1cccc(C(=O)N2CCCC(c3nn(-c4ccc(F)cc4)c(=O)[nH]3)C2)c1 (stereo unspecified)	i
COc1ccc(N2C(=O)CCSC23C(=O)N(Cc2ccc(F)cc2)c2ccccc23)cc1 (stereo unspecified)	-13%
Cc1ccc(-n2ncc3c(N4CCN(c5ccccc5)CC4)ncnc32)cc1C	61%
CCS(=O)(=O)Nc1ccc(C2(C(=O)NCc3ccc(C)cc3)CCC2)cc1	-8%
O=c1[nH]c(=O)n2c(c1-c1ncon1)CCCC2	-7%
O=C1c2[nH]nc(-c3ccccc3O)c2C(c2cccc(O)c2)N1Cc1ccncc1 (stereo unspecified)	12%
COc1ccc(CCNC(=O)Cn2ccn3nc(-c4ccc(F)cc4)c(CO)c3c2=O)cc1OC	12%
O=C1NC2(CCN(Cc3ccsc3)CC2)Oc2ccccc21	-23%[44.1 µM]
CCOC(=O)c1ccc(OCC2c3cc(OC)c(OC)cc3CCN2C(=O)c2ccc(S(=O)(=O)N3CCCC3)cc2)cc1 (stereo unspecified)	11µM*
C=C(C)CN(CC)C(=O)c1coc(CN2CCN(C/C=C/c3ccccc3)CC2)n1	i
Cc1cn2nc(C(=O)NCc3cccc(C(F)(F)F)c3)cc2c(=O)[nH]1	-19%
O=C(c1cccs1)C1CCCN(C(=O)c2ccc3nccn3c2)C1 (stereo unspecified)	-3%
CC(C)(C)CC(=O)Nc1nc2c(s1)C[C@@H]1[C@](C)(CO)[C@H](O)CC[C@@]1(C)[C@@H]2CC(=O)Nc1ccccc1	11µM*
O=C(c1ccc[nH]1)N1CCCC(n2cc(-c3nc(C4CC4)no3)nn2)C1 (stereo unspecified)	-1%
CC(C)NC(=O)c1cnc2c(c1)N(C(=O)Cc1ccc(C(C)C)cc1)CCC2	i
